# The supplement of paper PMC6555819
# Assays:
# Assay in all cases: PBM binding z-score (relative to random genomic background probes); higher = stronger binding; sequences stand for … in GC…GCGATTGACAGCGTAGAATGAAGG
# [1] = tested on: FXR:RXRa (NR concentration 270 nM, RXRa partner concentration 90 nM)
# Outline: (§1)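 The probes on custom Agilent 4×180K protein-binding microarrays were double-stranded, with 34-nt variable regions bearing direct-repeat seeds, single-nucleotide variants, half-site ablations and random human genomic background sequences. Incubation lasted 1 h with ligand-free nuclear receptor dimers in PBS pH 7.4, 2% milk, 0.02% Triton X-100, 1 mM DTT, 0.2 mg/mL BSA and 0.4 mg/ml salmon testes DNA. Antibodies against each partner (one per run) detected bound dimers, and fluorescence scans were regression-normalized. Binding z-scores take the random background probes as reference.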
# [2] = tested on: LXRa:RXRa (NR concentration 270 nM, RXRa partner concentration 90 nM)
# Outline: as §1
# [3] = tested on: LXRa homodimer (NR concentration 270 nM)
# Outline: as §1
# [4] = tested on: LXRb:RXRa (NR concentration 270 nM, RXRa partner concentration 90 nM)
# Outline: as §1
# [5] = tested on: LXRb homodimer (NR concentration 270 nM)
# Outline: as §1
# [6] = tested on: PPARa:RXRa (NR concentration 270 nM, RXRa partner concentration 90 nM)
# Outline: as §1
# [7] = tested on: PPARg:RXRa (NR concentration 180 nM, RXRa partner concentration 90 nM)
# Outline: as §1
# [8] = tested on: PPARg:RXRa 270nM:90nM, anti-RXR (NR concentration 270 nM, RXRa partner concentration 90 nM)
# Outline: as §1
# [9] = tested on: PPARg:RXRa 30nM:10nM, anti-RXR (NR concentration 30 nM, RXRa partner concentration 10 nM)
# Outline: as §1
# [10] = tested on: PPARg:RXRa 90nM:30nM, anti-RXR (NR concentration 90 nM, RXRa partner concentration 30 nM)
# Outline: as §1
# [11] = tested on: PPARg:RXRa DBDmut IVT, anti-RXR (DBD mutation: RXRa K156A/R161A, NR concentration 270 nM, RXRa partner concentration 90 nM)
# Outline: as §1
# [12] = tested on: PPARg:RXRa IVT, anti-PPARg (NR concentration 270 nM, RXRa partner concentration 90 nM)
# Outline: as §1
# [13] = tested on: PPARg DBDmut:RXRa IVT, anti-PPARg (DBD mutation: PPARg1 K132A/R137A, NR concentration 270 nM, RXRa partner concentration 90 nM)
# Outline: as §1
# [14] = tested on: PPARg DBDmut IVT, anti-PPARg (DBD mutation: PPARg1 K132A/R137A, NR concentration 270 nM)
# Outline: as §1
# [15] = tested on: PPARg homodimer (NR concentration 180 nM)
# Outline: as §1
# [16] = tested on: PXR:RXRa (NR concentration 270 nM, RXRa partner concentration 90 nM)
# Outline: as §1
# [17] = tested on: PXR homodimer (NR concentration 270 nM)
# Outline: as §1
# [18] = tested on: RARa:RXR (NR concentration 270 nM, RXRa partner concentration 90 nM)
# Outline: as §1
# [19] = tested on: RARa homodimer (NR concentration 270 nM)
# Outline: as §1
# [20] = tested on: RARb:RXRa (NR concentration 270 nM, RXRa partner concentration 90 nM)
# Outline: as §1
Sequence,PBM binding z-score [1],PBM binding z-score [2],PBM binding z-score [3],PBM binding z-score [4],PBM binding z-score [5],PBM binding z-score [6],PBM binding z-score [7],PBM binding z-score [8],PBM binding z-score [9],PBM binding z-score [10],PBM binding z-score [11],PBM binding z-score [12],PBM binding z-score [13],PBM binding z-score [14],PBM binding z-score [15],PBM binding z-score [16],PBM binding z-score [17],PBM binding z-score [18],PBM binding z-score [19],PBM binding z-score [20]
CGAACTAGGACAAGGACAGTGAATCTCCGCACGC,0.182,-0.241,-0.152,-0.655,-0.538,0.455,1.22,0.612,-0.234,0.216,5.04,3.15,0.0656,0.471,0.000634,-0.249,-0.177,0.0939,-0.389,0.708
TCTAGTAGATCAAAGGTTAAGAAAGCCGAAGCCT,1.56,2.07,0.141,1.98,-0.538,4.8,8.6,8.24,8.54,8.99,2.37,3.82,0.0215,0.532,1.09,1.86,-0.328,2.97,0.336,1.72
CATACAGGGTCAGCTAGACCAGAGTAGGGACGGC,4.47,2.92,-0.0625,2.14,0.336,4.07,3.27,3.06,0.824,1.87,1.02,2.59,1.26,0.0987,1.43,2.03,-0.458,3.16,0.685,4.07
AGAATGAGCTTATTAAGATCAGGGAATTGCGGTC,-0.612,-0.88,-0.374,-0.82,-0.756,-0.52,0.00552,-0.444,-0.148,-0.365,-0.544,-0.262,0.296,0.244,-0.453,-0.238,-0.13,-0.065,-0.11,-0.496
TAGCCTAGGTCATGCGGGCCAGTAAAGTGTCGGC,3.65,3.17,-0.0418,1.66,-0.608,3.69,2.07,2.27,-0.0823,1.37,1.41,2.75,0.246,-0.0156,0.811,1.51,-0.33,2.44,-0.385,3.78
CCTCGGAGGACAACAGGAGGTCACAGCTGCCAGA,2.75,3.93,3.82,2.82,-0.268,3.42,1.76,2,-0.188,1.1,0.582,1.67,-1.61,-1.12,2.8,4.2,0.604,4.69,0.924,3.35
CGAACTACGTCAAGGACAGTGAATCTCCGCACGC,-0.000991,-0.458,0.0307,-0.729,-0.268,-0.387,0.65,-0.549,-0.403,-0.799,-0.146,-0.464,-0.384,-0.387,-0.76,-0.445,0.128,-0.00341,-0.551,0.27
CGTCCAAGGTCAATGCTAGGTCAGTAAAAGCATT,6.68,5.2,2.38,4.32,0.868,5.23,4.37,4.46,1.9,3.08,3.36,4.08,0.0708,-0.363,5.6,4.82,1.32,6.12,1.53,5.32
CTACCGAGGTGAACAAGGTCGTTGATTACTATTC,1.49,1.66,0.107,2.37,-0.186,3.16,1.79,1.8,0.0798,0.754,2.91,3.47,0.523,0.329,0.965,3.25,1.95,2.62,-0.15,2.19
TAACCTAGGTCATTCAGGGGCCAGTATAGAAAGC,5.52,5.3,3.1,3.98,2.09,4.46,3.45,4.12,1.61,3.03,3.77,4.77,0.824,0.744,2.96,3.09,0.651,4.06,0.531,4.33
GATACAGGGTCAAGGCCAGTGTACGCGTATTGAT,6.59,4.26,-0.145,3.52,-0.211,5.6,5.69,5.76,2.44,4.1,2.53,3.95,0.493,-0.124,2.17,3.97,0.209,4.47,0.237,4.41
GCTAGCAGGCCATTTGGGTCAATCAATGACGGGC,0.192,0.264,-0.476,0.271,-0.737,1.4,0.636,0.364,-1.07,-0.156,1.77,1.92,-1.29,-0.902,-0.569,0.511,0.261,0.95,-0.573,1.3
TCCGCTAGGTCAGTTGGTCAGCTAACGAGCTGCC,1.2,0.833,-0.36,0.472,-0.0467,1.57,0.233,1.55,1.2,1.49,2.32,2.55,-0.0326,-0.848,0.175,0.233,-0.744,0.687,-0.7,3.44
CCTCGGAGGACAGAAAGTCAGAGCTGTCCGCTTT,-0.421,-0.464,-0.45,-1.05,-0.903,-0.745,-0.796,-0.982,-1.28,-1.14,-0.616,-1.05,-1.75,-1.4,-0.952,-0.859,-0.619,-0.54,-0.769,0.221
TCTAGCAGGCCAGAGGCTCACTCAAGAGGTACGG,-1.6,-1.07,-0.954,-0.966,-1.81,-0.344,0.578,1.01,1.38,1.21,0.411,-0.442,-1.19,-2.42,-1.71,-0.83,-1.3,-0.758,-1.3,-0.419
GCAGACAGGTGAAACGCAGGTAATTCAGGGTGGC,-0.0187,-0.113,-0.552,-0.337,-1.33,0.845,0.419,-0.127,-0.526,-0.551,0.893,0.576,-0.406,-0.569,0.0586,-0.158,-0.351,0.462,-0.448,0.697
GGAACTAGGGCATTCGAGTTGATAGCATGGCGAT,0.225,0.214,-0.0911,-0.433,-0.474,2.54,3.49,3.04,0.86,1.91,7.47,7.05,0.246,1.27,0.796,1.44,-0.109,0.587,-0.515,0.965
TCTTGTAGATCAGCCGGTTAAGAAAGCTGGCCAA,-0.161,0.143,-0.223,0.0561,-0.394,0.168,-0.791,1.24,2.52,1.74,1.7,-0.0533,-0.491,0.198,-0.81,-0.0108,-0.447,0.0162,-0.458,-0.316
ACTAGCAGGCCAAGTGTGGGTCACTCAAACAAAG,-0.167,0.206,-0.486,0.691,-0.959,2.19,0.66,1.38,-0.102,0.685,2.05,2.79,-0.334,-0.527,0.309,0.546,-0.107,1.35,-1.55,1.79
CCGACTGGGGCAGAAAGGTTACAATACCATCCGG,0.452,0.428,-0.0734,1.17,-0.707,2.02,1.77,2.68,0.821,2.01,1.65,1.7,-0.655,-0.38,0.958,1.14,-0.0674,1.67,0.24,1.73
TCTTGTAGATCAGCAGGTTATGAAAGCTGGCCAA,0.122,0.0807,-0.501,0.444,-0.22,0.665,-0.222,1.29,2.49,1.59,1.43,0.523,-0.144,0.592,-0.672,0.11,-0.253,0.383,-0.663,0.164
ATCTCTAGGTAACCAAGTTCAGTGAGTGCCGAAC,0.417,0.863,0.949,0.855,0.746,1.04,0.34,0.67,-0.0594,0.338,3.88,2.77,0.349,0.828,0.761,2.12,3.09,0.548,0.845,1.21
GCTTACGGGTCAAAGGTTATAGCCTGAATAGAAT,7.79,5.8,0.763,5.69,0.503,6.88,11.5,9.6,10.2,11.3,4.87,6.32,0.778,1.43,7.84,6.26,0.103,8.66,-0.0748,4.65
ACTAGTTGGTCAGCGGAGGTCACACACAATTCGG,2.84,3.44,3.05,3.15,0.932,3.52,1.91,2.26,1.3,1.68,1.63,2.75,1.36,0.469,3.06,4.99,1.8,4.46,1.6,3.59
CTACCAAGGTGAATAAGGTCGTTGATTACTATTC,1.18,1.3,0.402,1.58,-0.326,2.22,0.631,1.01,0.203,0.602,1.82,2.39,0.0322,-0.387,0.714,2.37,2.32,2.44,0.949,1.71
TCGAGTAGGTTAGGGGAATTCAGAATGGCGTCGA,-0.0318,-0.209,-0.147,0.224,-0.435,0.565,0.159,1.02,1.11,1.18,2.13,1.78,0.128,-0.466,0.866,-0.0984,0.0558,-0.0883,0.338,0.249
TCTTGTAGTTCAAAGGTTAAGAAAGCCGAAGCCT,4.09,4.39,1.23,3.51,0.628,5.16,7.14,7.29,7.28,7.39,1.69,2.84,0.125,1.99,1.87,4.59,0.443,6.25,0.439,3.36
ATATGTAGGTTAAGGGACATTCAGGTTGGTTCGC,0.93,1.06,0.514,0.945,0.703,3.79,6.5,6.51,4.44,6.65,6.93,6.99,1.67,1.87,1.9,0.934,0.687,1.15,1.63,1.57
